# AddAB inh – less growth of phage-infected E. coli with AddAB; E. coli expressing H. pylori AddAB, absorbance growth; inhibition, % at 11.9 µM; 0.29% of 330,000 active; AID 435030; in the data active = inhibition above about 12%;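 note: 0% = vehicle wells of infected cells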
# phage Ecoli inh – E. coli growth loss with phage present; 0.26% of 360,000 active; inhibition, % at 11.9 µM; growth absorbance; in the data active = inhibition above about 11%
# Tat transport – inhibitors of E. coli Tat protein transport; inhibition, % at 10 µM; AID 488895; E. coli MC4100 TorA-mCherry Tat export, fluorescence; 0.036% of 340,000 active;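 active = mean replicate inhibition at least 50% and at least half of replicates individually reaching 50%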;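 note: exported cargo escapes ClpAP degradation while cytoplasmic cargo is degraded and loses fluorescence; 0% = median of neutral control wells and 100% = median of NaSCN control wells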
# E coli growth-1 – E. coli growth inhibition | OD600 absorbance (no concentration beside the values) | Escherichia coli growth, OD600, 23 h; active compounds read low | 0.21% of 330,000 active | AID 1053175;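 active = OD600 absorbance below the run mean of sample wells minus 3.6 SD, in any replicate, cut at about 0.56 in these data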
# E coli growth-2 – bacterial growth inhibition, counter-screen for AddAB inhibitors; E. coli V3065 growth, OD600 absorbance, 18 h; inhibition, % at 11.9 µM; 0.27% of 330,000 active; AID 449728;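 active = inhibition above the campaign's mean inhibition across all tested compounds plus 3 SD, cut at about 9.9% in these data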;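 note: uninfected addAB+ strain grown without phage in ampicillin broth; 0% = DMSO wells and 100% = ciprofloxacin 0.95 µg/ml wells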
# AddAB conf – confirmation screen: growth loss of phage-infected E. coli expressing H. pylori AddAB. shares compounds with AddAB inh. E. coli V3065 expressing H. pylori AddAB, T4 phage, OD; T4 phage with gene 2 nonsense mutations. inhibition, % at 11.9 µM. 64% of 880 active;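 active = mean inhibition above a set limit taken from the earlier primary screen, cut at about 13% in these data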;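 note: higher means less bacterial growth since AddAB block lets phage replicate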
# RecBCD counter – AddAB counter-screen: growth loss of RecBCD+ E. coli infected with mutant T4 phage. shares compounds with AddAB inh. E. coli V66 + mutant T4 phage, OD growth. inhibition, % at 11.9 µM. 73% of 880 active. AID 488955;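 active = mean inhibition above the mean of solvent-only control wells plus 3 SD, cut at about 4% in these data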;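 note: optical density read after an 18 h incubation at 37 °C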
# Bact viability – counter-screen: bacterial growth inhibition; 35% of 880 active; bacterial viability, absorbance (AddAB counterscreen); shares compounds with AddAB inh; inhibition, % at 11.9 µM; in the data active = inhibition above about 25%
# An asterisk follows results filed as active; / = not tested or not shown. Compounds with a hit are over-represented: about 0.5% of the library has one in this group of screens.
SMILES,AddAB inh,phage Ecoli inh,Tat transport,E coli growth-1,E coli growth-2,AddAB conf,RecBCD counter,Bact viability
O=C(N/N=C/C=C/c1ccccc1)NC1CCCCC1,36.6*,3.5,5.9,/,17.7*,1.3,0.3,-2.0
O=c1nccc(N/N=C/c2ccccc2O)[nH]1,/,2.3,0.4,/,/,/,/,/
COc1ccc2c(c1)C(=O)N1C3c4cc(OC)ccc4OCC3C(c3ccccc3)[C@]1(C)C(=O)N2 (some centres undefined),/,/,/,0.721,/,/,/,/
CCCC(CN1CCCC1CN1C(N)=NCC1Cc1ccccc1)N1CC(Cc2ccccc2)N(CCCC2CCCC2)C1=N (centres undefined),/,/,/,0.344*,/,/,/,/
Cc1ccc(C(=O)NC(=S)NNC(=O)COc2ccc([N+](=O)[O-])cc2)cc1,0.9,-4.7,-0.9,0.639,-3.0,/,/,/
Cc1cccc2cc(C#N)c(N3CCC(O)CC3)nc12,13.2*,2.8,-11.7,0.703,2.1,1.6,0.2,-0.8
Cc1noc(C)c1NC(=O)Nc1ccc2c(c1)C(=O)N(C(C)CO)CC(C)C(CN(C)C(=O)Nc1c(C)noc1C)O2 (centres undefined),/,/,/,0.68,/,/,/,/
Cc1onc(-c2ccccc2)c1C(=O)O/N=C(\N)c1ccc([N+](=O)[O-])o1,15.9*,-16.1,2.6,/,7.4,32.7*,2.8,5.7
CC(NC(=O)c1[nH]cnc1C(=O)Nc1cccc(Cl)c1)c1ccccc1 (centres undefined),/,/,/,0.73,/,/,/,/
COc1ccc([N+](=O)[O-])cc1NC(=O)C(C)OC(=O)C1CCC1 (centres undefined),97.8*,-0.4,-10.8,0.616,94.7*,-3.1,-1.6,-4.9
CCn1cc(C(=O)NCc2ccco2)c(=O)c2cc(F)c(N3CCN(C(=O)c4ccco4)CC3)cc21,48.8*,4.2,1.2,0.445*,50.0*,102.2*,4.0*,75.5*
Cn1c(NC(=O)C=Cc2ccccc2)cc(=O)n(C)c1=O,/,/,/,0.685,/,/,/,/
COc1ccc(CC2CN3C(=NCC3C(C)C)N2CCNC(=O)CCC2CCCCC2)cc1 (centres undefined),/,/,/,0.679,/,/,/,/
COC(=O)[C@@]12CCCCN1C(c1ccc(-c3ccc(C(C)=O)cc3)cc1)C1C(=O)N(C)C(=O)C12 (some centres undefined),/,/,/,0.711,/,/,/,/
O=C(NCc1ccco1)c1ccc(Cn2cc([N+](=O)[O-])cn2)o1,0.4,3.9,-10.7,0.685,-1.2,/,/,/
COC(=O)C=CC1=CN(Cc2ccccc2)CCC1=O,/,/,/,0.661,/,/,/,/
CC1CCCCN1Cc1nc2c(c(=O)n(C)c(=O)n2C)n1Cc1c(F)cccc1Cl (centres undefined),34.7*,/,-0.2,0.725,25.0*,-4.6,-1.4,-3.3
O=C(NC(=S)NNC(=O)c1ccccc1O)c1ccco1,14.2*,5.7,-1.4,0.373*,2.5,16.6*,17.3*,37.2*
CC1(C)OC(=O)C(=NNc2ccc(O)cc2)C(=O)O1,15.8*,1.9,22.4,0.692,4.8,17.0*,2.7,5.3
CCCC(=O)NC(c1ccccc1OC)c1ccc2cccnc2c1O (centres undefined),33.9*,/,-6.1,0.571,31.2*,29.7*,26.3*,23.9
CC(=NNC(=O)c1cccc(NN=C(C)c2cc(O)ccc2O)c1)c1cc(O)ccc1O,/,/,/,0.701,/,/,/,/
COc1ccc(C2C=CCN(C(=O)c3ccc(C)cc3)C(Cc3ccccc3)C(=O)N2Cc2ccc(F)cc2)cc1 (centres undefined),/,/,/,0.7,/,/,/,/
c1ccc(-n2ncc3c(N4CCC5(CC4)OCCO5)ncnc32)cc1,0.9,1.1,-9.9,0.776,2.2,/,/,/
CCN1/C(=C/c2ccc3cccc(C)c3[n+]2CC)Sc2ccccc21,9.1,6.3,1.4,0.456*,5.4,/,/,/
O=S1(=O)Nc2c(ccc3cccnc23)-c2ccccc21,50.7*,/,21.0,0.222*,51.4*,44.8*,49.0*,46.4*
SMILES,AddAB inh,phage Ecoli inh,Tat transport,E coli growth-1,E coli growth-2,AddAB conf,RecBCD counter,Bact viability
O=C(NNC(=O)c1cc(Br)ccc1O)c1csc(N2CCOCC2)n1,37.0*,/,-3.5,/,32.6*,27.3*,26.5*,27.5*
CCOC(=O)C1C2COc3cc(OC)ccc3C2N2C(=O)N(c3ccc(F)cc3)C(=O)[C@@]12C (some centres undefined),/,/,/,0.691,/,/,/,/
COC(=O)[C@]1(C)NC(c2ccc(-c3ccc(Cl)c(Cl)c3)c(OC)c2)C2C(=O)N(C)C(=O)C21 (some centres undefined),/,/,/,0.721,/,/,/,/
CC(C)Cc1cc(C(=O)NCCN2CCOCC2)no1,18.9*,1.6,-7.9,0.716,4.5,-1.5,0.7,-1.3
COC(=O)c1ccc(C(NC(=O)OCc2ccccc2)C(F)=CC(C)C(=O)NCc2ccc(-c3ccccc3)cc2)cc1 (centres undefined),/,/,/,0.718,/,/,/,/
CC1CCN(C(=O)c2ccc(S(=O)(=O)N3CCCCCC3)cc2)CC1,2.7,2.5,4.2,0.649,1.9,/,/,/
Cc1cc(C)n(CC(=O)NC2C(=O)N3C(C(=O)O)=C(CSc4nnc(C)s4)CSC23)n1 (centres undefined),2.0,5.4,21.6,0.193*,1.0,/,/,/
CC1OC2(C)OC(=N)C1(C#N)C(C#N)(C#N)C2c1ccccc1 (centres undefined),36.9*,1.2,-8.3,0.68,23.3*,2.3,0.1,1.0
O=c1c(O)c(-c2ccc(O)c(O)c2)oc2cc(O)cc(O)c12,13.3*,5.7,5.6,0.599,9.6,9.4,3.9,5.0
CC1CCC(=O)N(C(CC#N)Cc2ccccc2)CC1 (centres undefined),/,/,/,0.695,/,/,/,/
Nc1nc(Cl)nc2c1ncn2C1OC(CO)C(O)C1O (centres undefined),/,3.9,/,0.673,/,/,/,/
O=C(NC(CO)Cc1ccc([N+](=O)[O-])cc1)C(Cl)Cl (centres undefined),81.3*,/,11.7,0.0615*,82.9*,87.8*,87.7*,88.0*
Cc1ccc(/C=C2\C(=O)Nc3ccccc32)o1,61.6*,16.8*,3.3,0.512*,19.0*,98.1*,13.7*,44.2*
Cc1c(NC(=O)COc2cccc(F)c2)c(=O)n(-c2ccccc2)n1C,-0.1,2.5,-2.7,0.701,-0.5,/,/,/
COc1ccc(NC(=O)c2cccc(Cn3cc(Br)c([N+](=O)[O-])n3)c2)c(C)c1,1.7,2.0,-17.6,0.642,-1.6,/,/,/
COC(CNc1ncnc2sc(-c3ccccc3)cc12)OC,-0.2,0.0,58.2*,0.658,-2.1,/,/,/
Cc1cc(C)c(S(=O)(=O)N/N=C/c2ccc([N+](=O)[O-])o2)c(C)c1,/,3.3,1.7,/,/,/,/,/
C/C(=C\C(=O)OCCCCCCCCC(=O)O)C[C@@H]1OC[C@H](C[C@@H]2O[C@H]2[C@@H](C)[C@H](C)O)[C@@H](O)[C@H]1O,17.8*,9.5,127.6*,/,6.3,7.1,18.3*,2.0
Cc1ccc(S(=O)(=O)N2CCC(C(=O)NNC(=O)c3ccccc3O)CC2)cc1C,13.7*,7.2,-8.5,0.7,9.1,11.8,9.4*,13.2
